Most compounds without a hit are left out; they make up all but 6% or so of the library.
Sfp inh – qHTS Assay for Inhibitors of Bacillus subtilis Sfp phosphopantetheinyl transferase (PPTase) | 4'-phosphopantetheinyl transferase ffp (Bacillus subtilis), Q9F4F7 | 310,000 tested, 3.5% active | Biochemical Sfp PPTase activity, qHTS | Potency, µM, actives largely listed as inhibitors | AID 1490, 2009;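 further: the enzyme is Sfp with the accession as filed and its product quenches rhodamine fluorescence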
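Compounds were incubated with enzyme (final 15 nM) for 15 min at room temperature before substrate addition started the reaction. Fluorescence at 525 nm excitation, 598 nm emission was recorded immediately and after 30 minutes.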
Tau ThT inhib – qHTS for Inhibitors of Tau Fibril Formation, Thioflavin T Binding. Microtubule-associated protein tau (Homo sapiens), P10636. 270,000 tested, 2.1% active. AID 1460, 2008. Potency, µM (series often up to 57.4 µM), hits mostly inhibitors. recombinant tau K18 P301L, heparin-induced fibrillization, ThT fluorescence; further: nearly all actives have a fitted effect of over 55% in size
Target sequence (P10636 561-689 P618L limits assumed): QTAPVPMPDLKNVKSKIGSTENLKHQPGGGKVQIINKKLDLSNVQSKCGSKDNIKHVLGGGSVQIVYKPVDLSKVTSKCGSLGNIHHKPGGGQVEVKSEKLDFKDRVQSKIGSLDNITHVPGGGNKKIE
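Using a mix of unlabeled (15 uM) and Alexa 594-labeled (0.24 uM) tau K18 P301L, heparin-triggered fibrillization over 6 hr at 37 C was scored by ThT fluorescence.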
PLK1 PBD block – qHTS for Inhibitors of PLK1-PDB (polo-like kinase 1 - polo-box domain): Primary Screen; Serine/threonine-protein kinase PLK1 (Homo sapiens), P53350; Plk1 PBD binding of FITC phosphopeptide, fluorescence polarization; Potency, µM, actives largely listed as inhibitors; 360,000 tested, 2.8% active; AID 720504, 2013; further: series mostly up to about 57 µM; nearly all actives have a fitted effect of over 65% in size
Target sequence (P53350 whole entry, looked up, the tested form may be a part): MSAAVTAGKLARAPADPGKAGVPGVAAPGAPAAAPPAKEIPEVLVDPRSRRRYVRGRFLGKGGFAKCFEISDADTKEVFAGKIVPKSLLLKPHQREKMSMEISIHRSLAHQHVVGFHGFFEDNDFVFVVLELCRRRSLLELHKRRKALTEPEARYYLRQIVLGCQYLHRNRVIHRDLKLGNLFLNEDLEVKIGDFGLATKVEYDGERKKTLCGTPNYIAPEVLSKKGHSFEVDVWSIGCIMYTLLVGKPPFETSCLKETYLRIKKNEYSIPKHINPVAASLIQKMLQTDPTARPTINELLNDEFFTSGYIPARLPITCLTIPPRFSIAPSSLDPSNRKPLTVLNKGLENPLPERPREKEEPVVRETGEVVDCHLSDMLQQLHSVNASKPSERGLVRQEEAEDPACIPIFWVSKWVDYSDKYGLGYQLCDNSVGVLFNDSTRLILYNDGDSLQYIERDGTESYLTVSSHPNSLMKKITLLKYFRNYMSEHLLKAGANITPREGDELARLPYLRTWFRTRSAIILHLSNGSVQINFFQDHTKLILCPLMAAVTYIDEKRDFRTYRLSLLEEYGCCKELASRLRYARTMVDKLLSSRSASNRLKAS
Tau fluor cs – Counterscreen qHTS for Inhibitors of Tau Fibril Formation, Fluorescence Polarization; 280,000 tested, 0.93% active; tau K18 P301L (four-repeat tau fragment) Alexa594 fluorescence, heparin fibrillization; AID 1463, 2008; Potency, µM (highest dose often 57.7 µM); further: nearly all actives have a fitted effect of over 55% in size
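Human K18 P301L tau (15 uM unlabeled plus 0.24 uM Alexa 594-labeled, final) in 100 mM sodium acetate pH 7 was mixed with compound and 20 uM heparin and incubated 6 hr at 37 C.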
VDR inhibitor – Inhibitors of the vitamin D receptor (VDR): qHTS; VDR-SRC2-3 peptide fluorescence polarization, 2 h; AID 504847, 2011; Potency, µM, hits mostly inhibitors; Vitamin D3 receptor (Homo sapiens), P11473; 400,000 tested, 0.93% active
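FP read-out; VDR + SRC2-3 coactivator peptide; 23 nl compound by pintool; 2 h RT incubation; reagents held at 4 deg C, protected from light.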
Tau FP inhib – qHTS for Inhibitors of Tau Fibril Formation, Fluorescence Polarization | Microtubule-associated protein tau (Homo sapiens), P10636 | K18 P301L tau heparin fibrillization, Alexa594 FP, 6 h | AID 1468, 2008 | 280,000 tested, 0.39% active | Potency, µM (top dose mostly 57.7 µM), most hits filed as inhibitors; further: nearly all actives have a fitted effect of over 55% in size
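Steps: dispense K18 P301L tau (15 uM plus 0.24 uM Alexa 594 tracer, final) in pH 7 sodium acetate; add compound; add heparin (20 uM final); incubate 6 hr, 37 C; add ThT (30 uM final); after 1 hr ambient, read FP.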
Large screens that a line does not name were inactive; [ ] = another dose, or the depositor's remark. The call rests on the fitted dose curve; in most records, active means well fitted curve in the direction sought with a large enough effect; inconclusive means small, poorly fitted or top-dose-only effect, or another doubt; inactive means no such curve, though single readings can be large; an effect the other way counts as inactive or inconclusive.

O=C(CSc1ncn[nH]1)c1ccco1	Sfp inh inconclusive, Tau ThT inhib inconclusive, PLK1 PBD block 30µM
O=C1/C(=C\c2ccc(O)c(O)c2)N=C2CCCCCN12	Sfp inh 56.2µM, Tau ThT inhib inconclusive
Cc1ccc(NC(=O)CSc2nc3ccccc3c(=O)n2CCCC(=O)NCC2CCCO2)cc1 (centres undefined)	PLK1 PBD block 27µM (no result: Tau ThT inhib, Tau fluor cs, Tau FP inhib)
S=c1c2c(nc3nc[nH]n13)CCC2	Sfp inh 14µM
CCOC(=O)COn1c(=O)c(-c2ccc(C)cc2)[n+]([O-])c2ccccc21	none (no result: Tau ThT inhib, Tau fluor cs, Tau FP inhib)
COC(=O)C[C@@H]1C=C[C@H](NC(=O)Nc2cc(F)ccc2F)[C@@H](CO)O1	none (no result: Sfp inh, Tau ThT inhib, Tau fluor cs, VDR inhibitor, Tau FP inhib)
CC(C)C[C@H](NC(=O)c1nc[nH]c1C(=O)N[C@@H](CC(C)C)C(=O)OC(C)(C)C)C(=O)OC(C)(C)C	none
CCOc1ccc(N(CC)S(=O)(=O)N2CCCC(C(=O)Nc3ccc(NC(C)=O)cc3)C2)cc1 (centres undefined)	Tau fluor cs inconclusive (no result: Sfp inh, PLK1 PBD block)
N#CCCN(C(=O)c1ccc2c(=O)n3c(nc2c1)CCCCC3)c1ccccc1	PLK1 PBD block 24µM (no result: Tau ThT inhib, Tau fluor cs, Tau FP inhib)
COc1ccc(OC)c(S(=O)(=O)NC(=O)C2(C)CCN2C(=O)Cc2ccccc2Cl)c1 (centres undefined)	none (no result: Sfp inh, Tau ThT inhib, Tau fluor cs, VDR inhibitor, Tau FP inhib)
COc1ccc2c(c1)O/C(=C\c1ccco1)C2=O	Sfp inh 4.5µM (no result: Tau ThT inhib)
Cc1cc(-n2c(C)cc(C(=O)CSc3nnnn3-c3ccccc3)c2C)no1	Tau ThT inhib inconclusive
Cc1ccc(-c2nc(N3CCN(S(=O)(=O)c4ccc(F)cc4)CC3)c3ccc(Cl)cc3n2)cc1	none (no result: Sfp inh, Tau ThT inhib, PLK1 PBD block, Tau fluor cs, Tau FP inhib)
O=C(N[C@H]1CC[C@H](CCNC(=O)C2CC2)O[C@@H]1CO)c1ccccn1	none (no result: Sfp inh, Tau ThT inhib, Tau fluor cs, VDR inhibitor, Tau FP inhib)
O=C1CSc2cc(Cl)ccc2N1	PLK1 PBD block 11µM, VDR inhibitor inconclusive (no result: Sfp inh, Tau ThT inhib, Tau fluor cs, Tau FP inhib)
COC(=O)c1cccc(NC(=S)Nc2ccc(Cl)c(Cl)c2)c1	Tau fluor cs 20µM[quencher], Tau FP inhib inconclusive
COc1ccc(CNc2cc(-c3ccoc3)ncn2)c(OC)c1	Sfp inh 44.7µM, VDR inhibitor 11.2µM (no result: Tau ThT inhib, PLK1 PBD block, Tau fluor cs, Tau FP inhib)
COc1ccc(S(=O)(=O)NCc2ccc(C(=O)NCCCN3CC(C)CC(C)C3)cc2)cc1 (centres undefined)	PLK1 PBD block 27µM (no result: Tau ThT inhib, Tau fluor cs, Tau FP inhib)
COc1cc(CNc2ccc(O)cc2)cc(Br)c1OCc1ccccc1F	Sfp inh 28µM, Tau ThT inhib 25µM, Tau fluor cs 13µM[quencher], VDR inhibitor 35µM, Tau FP inhib inconclusive
CCOC(=O)c1c(NC(=O)C2C3CCC(O3)C2C(=O)O)sc(C)c1-c1ccc(F)cc1 (centres undefined)	none
CC(=O)Nc1ccc2nc(SCCOc3ccccc3Cl)sc2c1	Tau ThT inhib inconclusive, Tau fluor cs 11.2µM[quencher], Tau FP inhib 11.2µM (no result: Sfp inh, PLK1 PBD block)
O=C1/C(=N\S(=O)(=O)c2cccs2)C([n+]2cccc(Cc3ccccc3)c2)=C([O-])c2ccccc21	Tau ThT inhib inconclusive, PLK1 PBD block inconclusive
Clc1ccc(Cc2nn3c(Cn4nnc5ccccc54)nnc3s2)cc1	Sfp inh 28.2µM, PLK1 PBD block 26.7µM
O=C(CCN1C(=O)/C(=C/c2cccs2)SC1=S)Nc1ccc(C(=O)O)c(O)c1	PLK1 PBD block 26.7µM (no result: Tau ThT inhib, Tau fluor cs, Tau FP inhib)
CN(C)S(=O)(=O)c1ccc2nnn(O)c2c1	PLK1 PBD block 11µM, VDR inhibitor 79µM
Cc1ccc(O)c(-c2cc(-c3ccccc3[N+](=O)[O-])[nH]n2)c1	Tau ThT inhib inconclusive, Tau fluor cs inconclusive
O=[N+]([O-])c1ccc(-c2nc3ccc([N+](=O)[O-])cc3[nH]2)cc1	Tau ThT inhib 2.8µM, Tau fluor cs inconclusive, Tau FP inhib inconclusive
CCOC(=O)/C(=C\c1ccc(C)cc1)NC(=O)c1ccccc1	none
Cc1ccc(Cn2cc(S(=O)(=O)c3cccc(Cl)c3)c(=O)c3cc(F)c(N4CCCCC4)cc32)cc1	none (no result: Sfp inh, PLK1 PBD block)
Cc1cc(Br)ccc1NC(=O)CN(C)C(=O)CCSc1ccc(F)cc1	PLK1 PBD block 27µM (no result: Sfp inh, Tau ThT inhib, Tau fluor cs, Tau FP inhib)
CCOc1ccc(CNn2cnnc2)cc1	PLK1 PBD block 27µM, VDR inhibitor inconclusive (no result: Tau ThT inhib, Tau fluor cs, Tau FP inhib)
O=[N+]([O-])c1ccccc1-c1cc(-c2cc(Cl)ccc2O)n[nH]1	Tau ThT inhib inconclusive, Tau fluor cs 14µM[quencher], Tau FP inhib inconclusive
Cc1ccc(N=Cc2cccc(O)c2O)c(C)c1	Sfp inh 3.55µM, Tau ThT inhib 3.16µM, Tau fluor cs inconclusive, VDR inhibitor 20µM, Tau FP inhib 8.91µM (no result: PLK1 PBD block)
O=C(CSc1nnc(-c2ccccc2F)n1C1CC1)NCc1ccco1	none (no result: Sfp inh, Tau ThT inhib, Tau fluor cs, Tau FP inhib)
O=C(CSc1ncc(-c2ccccc2)[nH]1)Nc1ccc(Cl)cc1	Tau fluor cs 14µM[quencher] (no result: Sfp inh, PLK1 PBD block)
CC(=O)c1cccc(-n2c(CCC(=O)O)ccc2-c2ccccc2)c1	Sfp inh 71µM
CC1CCCCN1C(=O)Cn1c(SCC(=O)N(C)c2ccccc2)nc2ccccc21 (centres undefined)	none (no result: Sfp inh, PLK1 PBD block)
